“And” between values parts separate entries of the source, which are not always exact repeats. Equal entries are not always repeated. Inconclusive results are not listed. The source made the active and inactive calls. The call rests on the fitted dose curve; in most records, active means well fitted cell-killing curve with a large enough effect in the repeat runs; inconclusive means weak or mixed curves, or effect the other way; inactive means flat fitted curve, though single readings scatter.
Experiment: qHTS RealTime-Glo MT Cell Viability Assay in HEK293 cells - 40 hour (AID 1224874); further: nearly all actives have a fitted effect of over 50% in size
Conditions: RealTime-Glo luminescence; max response: active compounds read low
Description: U.S. Tox21 Program National Center for Advancing Translational Sciences [NCATS] NIH Chemical Genomics Center [NCGC] U.S. Environmental Protection Agency [EPA] National Institutes of Environmental Health Sciences [NIEHS] National Toxicology Program [NTP] U.S. Food and Drug Administration [FDA] Tox21 Assay Overview: Measure of cell viability is critical in the cell-base assay. Analysis of cell viability is necessary for the characterization of cell responses to cytotoxic drugs and environmental stress. A RealTime-Glo MT Cell Viability Assay to monitor cell viability in real time of continues cell culture during 40 hours of compound treatment was used to screen Tox21 10K library compounds in Hek293 cells. The RealTime-Glo MT Cell Viability Assay is a nonlytic, homogeneous, bioluminescent method to measure cell viability in real time using a simple, plate-based method. The assay involves adding NanoLuc luciferase and a cell-permeant prosubstrate to cells in culture. Viable cells reduce the proprietary prosubstrate to generate a substrate for NanoLuc luciferase. This substrate diffuses from cells into the surrounding culture medium, where it is rapidly used by the NanoLuc Enzyme to produce a luminescent signal. The signal correlates with the number of viable cells, making the assay well suited for cytotoxicity studies.
Tox21 Assay Protocol Summary: The mixture of Hek293 cell suspension and reagents were dispensed at 600cells/6 ul/well in 1536-well tissue culture treated black solid bottom plates using a Multidrop dispenser. After the assay plates were incubated at a 37 C/5% CO2 incubator for 5 hours, 23 nL of compounds dissolved in DMSO, positive and negative controls was transferred to the assay plate by a pintool work station. The plates were incubated at 37 C for 40 hours. The luminescence intensity were measured at 0h, 8h, 16h, 24h, 32h and 40h time points using ViewLux plate reader during compound treatment.
On the % scale 0 is the no-effect control and ±100 the full control effect; potency means the concentration at half of the fitted maximal effect.

Question: With `CCN(CC)CCNc1ccc(CO)c2sc3ccccc3c(=O)c12` as the molecule, how does the Potency read?
Answer: 16.9 µM (active)

Question: For `Nc1ncnc2c1ncn2[C@@H]1O[C@H](COP(=O)(O)O)[C@@H](O)[C@H]1O`, which max response is on record?
Answer: 3.96% (inactive)

Question: For `C(=C/c1ccccc1)/c1ccccc1`, which max response is on record?
Answer: -13.3% (inactive)

Question: With `C=CC(=O)OCCN(CC)CC` as the molecule, how does the max response read?
Answer: 3.34% (inactive)

Question: With `Oc1ccc(-c2ccccc2)c(Cl)c1` as the molecule, how does the Potency read?
Answer: 21.9 µM (active)

Question: For `CC(C)c1ccccc1N`, which max response is on record?
Answer: 0.54% (inactive)

Question: Which Potency does the source give for `O=C1NC2CCCCN2C12CCN(CCCN1c3ccccc3CCc3ccc(Cl)cc31)CC2` (stereo not given) here?
Answer: 8.49 µM (active)

Question: Which max response does the source give for `CC[N+](CC)(CC)Cc1ccccc1` here?
Answer: 3.38% (inactive)

Question: For `CCCCCCCC(=O)OCC`, which max response is on record?
Answer: -3.83% (inactive)

Question: Which Potency does the source give for `N#CSCSc1nc2ccccc2s1` here?
Answer: 19.5 µM (active)

Question: With `O=C1NCN(c2ccccc2)C12CCN(CCCC(c1ccc(F)cc1)c1ccc(F)cc1)CC2` as the molecule, how does the Potency read?
Answer: 19 µM (active)

Question: With `CC(C)(C)c1cc(/C=C2\SC(=N)NC2=O)cc(C(C)(C)C)c1O` as the molecule, how does the Potency read?
Answer: 49 µM (active)

Question: For `CNCC[C@H](Oc1cccc2ccccc12)c1cccs1`, which Potency is on record?
Answer: 23.9 µM (active)

Question: For `CNC(=S)NN`, which Potency is on record?
Answer: 19.5 µM (active)

Question: For `CN1[C@@H]2CC[C@@H]1CC(OC(=O)C(CO)c1ccccc1)C2` (stereo not given in full), which max response is on record?
Answer: -6.75% (inactive)

Question: With `COc1ccccc1C=O` as the molecule, how does the max response read?
Answer: 3.17% (inactive)

Question: For `Cc1oc(-c2ccccc2)nc1CCOc1ccc(C[C@H](Nc2ccccc2C(=O)c2ccccc2)C(=O)O)cc1`, which max response is on record?
Answer: 0.495% (inactive)

Question: For `Cc1cc(C)c(C=O)c(C)c1`, which max response is on record?
Answer: 8.02% (inactive)

Question: With `Cn1cnc2ncnc(N)c21` as the molecule, how does the max response read?
Answer: 11.2% (inactive)

Question: For `CC(COC(=O)c1ccccc1)OC(=O)c1ccccc1` (stereo not given), which max response is on record?
Answer: -5.23% (inactive)

Question: Which max response does the source give for `C/C=C/CO` here?
Answer: 8.59% (inactive)

Question: With `COCC(=O)O[C@]1(CCN(C)CCCc2nc3ccccc3[nH]2)CCc2cc(F)ccc2[C@@H]1C(C)C` as the molecule, how does the Potency read?
Answer: 6.74 µM (active)

Question: Which max response does the source give for `Cc1cccc(C)n1` here?
Answer: -0.971% (inactive)

Question: For `CCOC(=O)[C@@](C)(N)Cc1ccc(O)c(O)c1`, which max response is on record?
Answer: 0.793% (inactive)

Question: Which Potency does the source give for `CCCCCCCCCCCCOC(=O)c1cc(O)c(O)c(O)c1` here?
Answer: 3.45 µM (active) and 3.47 µM (active)

Question: Which max response does the source give for `NC(=O)c1ccccc1N` here?
Answer: -1.93% (inactive)

Question: For `NCCCC(O)(P(=O)(O)O)P(=O)(O)O`, which max response is on record?
Answer: 12.2% (inactive)

Question: Which max response does the source give for `C=CC(C)C#N` (stereo not given) here?
Answer: 11.1% (inactive)

Question: Which Potency does the source give for `CN(C)CCCN1c2ccccc2CCc2ccccc21` here?
Answer: 54.9 µM (active)

Question: Which Potency does the source give for `CC1CCCCN1CCCOC(=O)c1ccc(OC2CCCCC2)cc1` (stereo not given) here?
Answer: 21.3 µM (active)

Question: With `Cc1cccc(C)c1NC(=O)CN1CCN(CCCC(c2ccc(F)cc2)c2ccc(F)cc2)CC1` as the molecule, how does the Potency read?
Answer: 10.7 µM (active)

Question: Which max response does the source give for `CCC1CCCCC1` here?
Answer: -1.07% (inactive)

Question: For `Cc1cc(=O)[nH]c(=O)[nH]1`, which max response is on record?
Answer: -0.154% (inactive)

Question: For `N[C@@H](CSSC[C@H](N)C(=O)O)C(=O)O`, which max response is on record?
Answer: 2.95% (inactive)

Question: With `CC1=C(/C=C/C(C)=C/C=C/C(C)=C/C(=O)Nc2ccc(O)cc2)C(C)(C)CCC1` as the molecule, how does the Potency read?
Answer: 893 nM (active) and 425 nM (active)

Question: With `CCCCCCCCCC(=O)N(C)C` as the molecule, how does the max response read?
Answer: -15.6% (inactive)

Question: For `Cc1occc1SSc1ccoc1C`, which max response is on record?
Answer: -28.3% (inactive)

Question: Which max response does the source give for `CCCCN(CCCC)CCC(O)c1cc2c(Cl)cc(Cl)cc2c2cc(C(F)(F)F)ccc12` (stereo not given) here?
Answer: -17.9% (inactive)

Question: Which max response does the source give for `CCOC(=O)COc1ccc(C)cc1` here?
Answer: 0.285% (inactive)

Question: Which Potency does the source give for `Cc1c(-c2ccc(O)cc2)n(Cc2ccc(OCCN3CCCCCC3)cc2)c2ccc(O)cc12` here?
Answer: 3.38 µM (active)

Reference: PubChem BioAssay (Tox21)
